Screening results deposited in PubChem BioAssay by National Center for Advancing Translational Sciences (NCATS).
A selection: hits, their analogues and other compounds. The true share with any hit is near 7.9%.
HCMV inh: human cytomegalovirus inhibition; HFF cells, HCMV-luciferase reporter, 72 h; stronger effect = lower value; activity change, negative = inhibition, % at 57.5 µM; actives 4.5% (n = 410,000); AID 1259415; in the data active = activity change below about -60%; inconclusive = no clear call, values can overlap the other calls; inactive = above about -39%
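Screen run at 2 compound doses on HFFs infected with reporter HCMV, MOI 1 PFU/cell. Luciferase activity from cell lysates at 72 h post infection gave inhibition relative to buffer-only and Salinomycin wells.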
HCV inhibitor: inhibitors of hepatitis C virus infection; actives 3.4% (n = 340,000); Potency, µM (top dose mostly 41.8 µM), for inactives: at the top dose activity change, negative = inhibition, hits mostly inhibitors; Huh7.5.1 HCVcc-Cre infection, luciferase reporter, 44 h; AID 651820; active = well fitted inhibition curve with a large enough effect; inconclusive = small, poorly fitted or top-dose-only effect, or another doubt; inactive = no such curve, though single readings can be large or run the other way; also: potency is read from the fitted curve at half-maximal effect
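Reporter virus HCVcc-Cre (~0.5 moi) infects cells exposed to compound; seeding density 1,000 cells/well with 4 h settling beforehand. Luminescence, 15 sec read, taken 44 h post-infection following a 15 min RT substrate incubation.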
FMDV antiviral: blocks foot and mouth disease virus; FMDV antiviral cell-based qHTS; Potency, µM (doses to about 57.9 µM), without a hit: at the top dose activity change, negative = inhibition, hits mostly inhibitors; actives 1.2% (n = 410,000); calls by dose curve; tested in HEK293T cells; also: read-out not given here; potency is read from the fitted curve at half-maximal effect; nearly all actives have a fitted effect of over 45% in size
Marburg entry inh: blocks Marburg virus binding to or entry into cells; Marburg virus pseudotyped entry inhibition, cell reporter; Potency, µM (series often up to 37.8 µM), inactives show at the top dose activity change, negative = inhibition, hits mostly inhibitors; actives 1.8% (n = 300,000); AID 540276; calls by dose curve; tested in HEK293 cells; also: potency is read from the fitted curve at half-maximal effect
Lassa entry inh: Lassa virus entry inhibition | Potency, µM (top dose mostly 37.9 µM), without a hit: at the top dose activity change, negative = inhibition, usual class: inhibitors | Lassa virus pseudotype entry inhibition, cell reporter | actives 1.2% (n = 300,000); calls by dose curve; tested in HEK293 cells; also: potency is read from the fitted curve at half-maximal effect; nearly all actives have a fitted effect of over 50% in size
Active calls of the source: *; ? = inconclusive; / = no result given; ! = not active in a repeat; [ ] = remark or other dose. % is scaled to controls: 0 for no effect and ±100 for the full control effect.

SMILES | HCMV inh | HCV inhibitor | FMDV antiviral | Marburg entry inh | Lassa entry inh
Cc1c(Cl)cccc1Nc1nc(NCCO)c2ccccc2n1 | 7 | 10% | -11% | 7.9µM* | ?
COC(=O)COc1ccc(S(=O)(=O)NCc2ccc3c(c2)OCO3)cc1 | -23 | 15% | 4% | / | /
O=C(Cn1c(=O)nc(-c2ccccc2)c2ccccc21)NCCc1ccccc1 | 38 | / | 6% | / | 2%[46.1 µM]
O=S(=O)(c1ccccc1)N(CC(O)Cn1c2ccccc2c2ccccc21)c1ccccc1 (stereo not given) | -15 | ? | ? | ? | ?
COC(=O)c1c(-c2ccc(OC)cc2)sc2cc3c(cc12)OCO3 | 90 | 11µM* | 55% | / | /
Cc1ccn2c(=O)nc(SCC(=O)Nc3cc(C)on3)nc2c1 | -6 | -6% | -5% | -30%[46.1 µM] | -11%
COc1cc(/C=C/C(=O)CC(=O)/C=C/c2ccc(O)c(OC)c2)ccc1O | -35 | ? | ? | ? | 18µM*
COC(=O)c1sccc1NC(=O)Nc1ccc(Cl)c(Cl)c1 | -71* | ? | 36% | ? | -7%
CCOC(=O)c1c(NC(=O)COC(=O)CC(NC(C)=O)c2ccccc2)sc(C(=O)NC)c1C (stereo not given) | 29 | 10µM* | 5% | -8% | 10%
C=CCN(CC=C)CC(O)Cn1c2ccccc2c2ccccc21 (stereo not given) | 16 | -27% | / | 8.2µM* | ?
COc1cc(/C=C/[N+](=O)[O-])ccc1OCc1cccc(C(=O)O)c1 | / | -4% | 10µM* | ? | 0.63µM*
Cn1cc(-c2cc3n(n2)CCC(=O)N3CC(=O)O)c2ccccc21 | -15 | / | 16% | 27%[46.1 µM] | 16%[46.1 µM]
CN(C)S(=O)(=O)c1ccc(NC(=O)CSc2nc3ccccc3n2-c2ccccc2)cc1 | ? | ? | 0% | ? | 18µM*
CCOC(=O)CSc1nc2sc3c(c2c(=O)n1-c1ccccc1)CC(C(C)C)OC3 (stereo not given) | 13 | / | -25% | / | 13%[46.1 µM]
COc1cc(NC(=O)c2noc3c2CC(C)CC3)c(OC)cc1Cl (stereo not given) | 31 | / | 4% | / | -3%[46.1 µM]
O=S(=O)(c1ccc(F)cc1)N1CCN(CCc2ccccc2)CC1 | -28 | -13% | ? | -19% | -10%
CC(C)CC1C(=O)N(Cc2cn(Cc3ccco3)nn2)CCS(=O)(=O)N1Cc1ccc(-c2cccc(N(C)C)c2)cc1 (stereo not given) | -101* | / | 0% | / | /
C[C@]12CCC3C(CC[C@H]4C[C@@H](O)CC[C@]34C)[C@H]1CC[C@H]2O (stereo not given in full) | -20 | -5% | -26% | 8%[46.1 µM] | 2%[46.1 µM]
Cc1ccccc1OCC(=O)Nc1ccc(NC(=O)c2ccco2)cc1 | -80* | ? | -1% | -23% | ?
COc1cc(Cn2c(=O)oc3ccc(C)cc32)ccc1OC(C)C | 12 | 1.1µM* | ? | 18% | 3%
Cc1ccc(/C=N/Nc2cn[nH]c(=O)n2)o1 | ? | 20% | 24% | -10%[46.1 µM] | 15%[46.1 µM]
CCCN1CCC(Oc2cc(Nc3nc(Nc4cccc(F)c4C(N)=O)c4cc[nH]c4n3)c(OC)cc2Cl)CC1 | / | / | / | / | 13µM*
CCOC(=O)CNc1ncnc2c1nnn2C | -25 | / | -8% | / | 7%[46.1 µM]
COc1ccc([C@H]2CC(=O)C=C(c3ccnc4ccc(Cl)cc34)C2)cc1 | -78* | ? | ? | / | /
N#CCCn1cc(C(=O)CN2C(=O)NC3(CCc4ccccc43)C2=O)c2ccccc21 (stereo not given) | -10 | / | -7% | / | /
SMILES | HCMV inh | HCV inhibitor | FMDV antiviral | Marburg entry inh | Lassa entry inh
C[C@]12CCC3C(CC[C@H]4C[C@@H](O)CC[C@]34C)C1CC[C@@]2(O)C(F)(F)F (stereo not given in full) | -61* | 3% | / | / | /
C[C@H]1N[S+](=O)([O-])c2ccc(Br)cc2O[C@@H]1c1ccccc1 | / | / | / | / | -12%[46.1 µM]
C(=N\Nc1nc2ccccc2[nH]1)/c1ccc2c(c1)OCCO2 | -1 | ? | -15% | / | /
COC(=O)c1sccc1NC(=O)Nc1ccc(C)c(C)c1 | 22 | -9% | -42% | / | /
Cc1onc(-c2c(F)cccc2Cl)c1C(=O)Nc1cc(S(=O)(=O)N2CCCCC2)ccc1O | -100* | ? | ? | ? | ?
COc1ccc(C)cc1S(=O)(=O)NCC(c1ccco1)N1CCc2ccccc2C1 (stereo not given) | 5 | -21% | 57% | -12% | 8%
Cc1cccc(C)c1NC(=S)NCCSc1ccc(Cl)cc1 | ? | 10µM* | 1% | ? | ?
